Data on 15 molecules can be found in PubChem BioAssay (EPA / NIEHS).

More than one record can exist for a structure, and the calls need not agree. The source made the active and inactive calls. The calls were made as follows: active = hit-call score of the fitted dose curve at least 0.9, where 1 is the maximum; inactive = score below 0.9.

The nature of the test: CCTE_Shafer_MEA_acute_cross_correlation_area: CCTE's Neural Acute Assay for Area of Cross Correlation, Shafer Lab (AID 2284024).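 Also: curves fitted for loss of cross-correlation area so actives lower synchrony.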 As for the experimental part:
CCTE_Shafer_MEA_acute assay is conducted using Axion Biosystems 48 well microelectrode array (MEA) plates and Maestro recording system. Each well of the MEA plate contains a grid of 16 microelectrodes embedded in the culture surface. Electrically active cells, such as neurons, can be cultured over the electrodes, and electrical activity in these cells can be recorded extracellularly. The spontaneous firing of neurons is captured from each electrode on a microsecond timescale providing both temporally and spatially precise data. […] The CCTE_Shafer_MEA_acute assay uses primary cultures of rat cortical neurons. As these cultures mature over time, neural networks develop functional activity and form cohesive networks in which electrical activity can be highly coordinated. Baseline 40-minute recordings are made on days post-plating 13 or 15, followed by a secondary 40-minute recording after chemical exposure.CCTE_Shafer_MEA_acute_cross_correlation_area is a component of the CCTE_Shafer_MEA_acute assay. It measures the area under the well-wide pooled inter-electrode cross-correlation of action potential firing (not normalized to auto-correlations) within a window centered around 0 for the phase lag during a recording in a microelectrode array (MEA) using Axion Biosystems Maestro 768 channel amplifier with the AxIS adaptive spike detector. The recordings before and after chemical treatment are used to calculate a percent change in the cross correlation area in each well.Data from the assay component CCTE_Shafer_MEA_acute_cross_correlation_area was analyzed into 1 assay endpoint. This assay endpoint, CCTE_Shafer_MEA_acute_cross_correlation_area, was analyzed in the negative analysis fitting direction relative to DMSO as the negative control and baseline of activity. Using a type of functional reporter, gain or loss-of-signal activity can be used to understand electrical activity.
Spontaneous activity in the cortical cultures was recorded using an Axion Biosystems Maestro 768 channel amplifier and Axion Integrated Studios (AxIS) v1.8 (or later) software. The amplifier recorded from all channels simultaneously (gain = 1200 x; sampling rate = 12.5 kHz/channel): raw signals were filtered with a Butterworth band-pass filter (300-5000 Hz), which filters out slower local field potentials leaving only fast potentials, i.e., "spikes", arising from extracellular currents associated with action potentials (Pine 2006; Wheeler and Nam 2011). On-line spike detection of filtered signals was conducted with the AxIS adaptive spike detector, using a threshold of 8x the root mean squared (rms) noise on each channel. Any electrodes with rms noise levels greater than 5 uV were grounded (e.g., no data were recorded). Once grounded, an electrode was grounded for the duration of the experiment. All recordings were conducted at 37 C. Wells were deemed usable if on the day of the exposure >/= 10 electrodes were active (defined as >/= 5 spikes/min). On DIV 13 or 15, a minimum of three wells from one cortical culture preparation were treated with each compound (0.03-40 uM). Prior to recording baseline activity, each mwMEA plate was placed in the Maestro at 37 C and allowed to sit for 20 min while firing rates stabilized. Baseline activity (40 min) was recorded before the addition of each compound. An additional 40 min of spontaneous activity was recorded in the presence of each compound. Changes in network parameters relative to baseline were assessed following compound treatment.
Take `[Cd+2].[Cl-].[Cl-]`: the call was inactive.

As to `CCCC[N+](CCCC)(CCCC)CCCC`, the AC50 was 0.00953 µM (active).

`CC1(C)[C@@H](C=C(Cl)Cl)[C@@H]1C(=O)O[C@@H](C#N)c1ccc(F)c(Oc2ccccc2)c1`: the AC50 is 0.208 µM (active).

Regarding `O=C(O)CNCP(=O)(O)O`, the result was inactive.

For `c1cc[n+]2c(c1)-c1cccc[n+]1CC2`, the molecule was classed as inactive.

For `CP(=O)(O)CCC(N)C(=O)O` (stereo unspecified), the result was inactive.

On to `O=[N+]([O-])O`, for which the molecule was classed as inactive and the half-maximal activity concentration (AC50) is 0.23 µM (active).

`Cc1ccc(OP(=O)(Oc2ccc(C)cc2)Oc2ccc(C)cc2)cc1` (tested in a mixture with another compound): the outcome was inactive.

Consider `C#CCN(C)[C@H](C)Cc1ccccc1`, for which the outcome was inactive.

For the molecule `CP(=O)(O)CC[C@H](N)C(=O)O`, the call was inactive.

Consider `CC1(C)[C@H](C=C(Cl)Cl)[C@@H]1C(=O)O[C@@H](C#N)c1cccc(Oc2ccccc2)c1`, for which the half-maximal activity concentration (AC50) was 0.17 µM (active).

Consider `Oc1ccc(C2(c3ccc(O)cc3)c3ccccc3-c3ccccc32)cc1`, for which the AC50 is 0.0252 µM (active).

`CC1(C)[C@H](C(=O)O[C@H](C#N)c2cccc(Oc3ccccc3)c2)[C@@H]1C=C(Br)Br`: the AC50 is 0.203 µM (active).

Take `COc1ccc(CO)cc1`: the call was inactive.

For the molecule `O=c1c2ccccc2c(=O)c2c1cc(Cl)c1[nH]c3c([nH]c12)c(Cl)cc1c(=O)c2ccccc2c(=O)c13`, the molecule was classed as inactive.

As a reminder, the AC50 is the midpoint of the concentration-response curve, whichever way the signal moves.
